# From ChEMBL document CHEMBL4296182, “CO-ADD screening of NIH NCI Diversity Set V”
# For part of these data: Entries with a potency or affinity are not part of this list.
# Tests used:
# Staphylococcus aureus = experiment: Antibacterial activity against Staphylococcus aureus MRSA ATCC 43300 (CO-ADD:GP_020); MIC in CAMBH media using NBS plates, by Resazurin F(560/590); type: functional; settings: Concentration 20 uM, ASSAY_TEST Inhibition of Bacterial Growth, detection method Resazurin, Fluorescence (ex560/em590), MEDIA CAMHB, plate type 384well, CORNING #3640, time 18 hr
# Acinetobacter baumannii = experiment: Antibacterial activity against Acinetobacter baumannii ATCC 19606 (CO-ADD:GN_034); MIC in CAMBH media using NBS plates, by Resazurin F(560/590); type: functional; settings: Concentration 20 uM, ASSAY_TEST Inhibition of Bacterial Growth, detection method Resazurin, Fluorescence (ex560/em590), MEDIA CAMHB, plate type 384well, CORNING #3640, time 18 hr
# Escherichia coli = experiment: Antibacterial activity against Escherichia coli ATCC 25922 (CO-ADD:GN_001); MIC in CAMBH media using NBS plates, by Resazurin F(560/590); type: functional; settings: Concentration 20 uM, ASSAY_TEST Inhibition of Bacterial Growth, detection method Resazurin, Fluorescence (ex560/em590), MEDIA CAMHB, plate type 384well, CORNING #3640, time 18 hr
# Klebsiella pneumoniae = settings: Concentration 20 uM; ASSAY_TEST Inhibition of Bacterial Growth; detection method Absorption (OD600); MEDIA CAMHB; plate type 384well; NBS; CORNING #3640; time 18 hr
# Candida albicans = settings: 20 µM
# Cryptococcus neoformans = settings: Concentration 20 uM; ASSAY_TEST Inhibition of Fungal Growth; detection method Resazurin; Absorption (OD600-OD570); plate type 384well; NBS; CORNING #3640
Structure (SMILES),Inhibition (Staphylococcus aureus) [%],Inhibition (Acinetobacter baumannii) [%],Inhibition (Escherichia coli) [%],Inhibition (Klebsiella pneumoniae) [%],Inhibition (Candida albicans) [%],Inhibition (Cryptococcus neoformans) [%]
CCOC(=O)c1[nH]c(CO)c(C(=O)OCC)c1C,12.97,11.05,2.06,19.54,9.36,-4.6
O=C(O)c1ccc2c(c1Sc1ccccc1)C(=O)c1ccccc1C2=O,-2.35,11.62,-1.12,2.65,1.7,-3.15
COc1ccc(/C(C#N)=C/c2ccccn2)cc1,30.75,-12.49,21.69,10.64,7.54,8.53
Cl.O=C(O)c1ccc(NCc2nc3ccccc3[nH]2)cc1,0.21,-0.88,-3.07,12.5,1.6,-6.81
c1ccc2c(c1)[nH]c1c3ccccc3sc21,12.39,-1.18,0.28,11.83,5.08,-2.59
CCOc1cc2c(Cl)ncnc2c(OCC)c1OCC,4.34,-8.17,3.68,0.85,2.82,-6.05
O=C1NCCc2c1[nH]c1ccccc21,-13.58,-2.97,-11.15,6.5,2.99,-7.2
OCc1nc2nc(Cl)c(Cl)[nH]c-2n1,-3.73,14.74,-8.33,8.57,1.75,-8.15
CCCCN1C(=O)CC(C(=O)OCC)=C1C,-5.09,-15.76,-0.5,-4.24,1.93,-4.18
CC(=O)Oc1c(C)c(OC(C)=O)c2c(c1C(C)=O)OC1CC(=O)C(C(C)=O)=C(O)C21C (stereo not given),13.8,-11.04,18.15,8.45,3.77,-8.61
Cc1c(Cl)cccc1Nc1ncccc1C(=O)OCC(O)CO (stereo not given) [CLONIXERIL],16.87,6.56,-0.19,9.09,-1.76,-6.15
Cc1cc(=O)[nH]c(N)n1,9.55,-6.26,2.4,1.73,3.77,-0.62
Brc1ccc(/N=N/c2ccc3ccccc3n2)cc1,10.21,4.06,-16.68,5.4,5.16,43.68
NS(=O)(=O)c1ccc(/N=N/c2ccc(O)[nH]c2=O)cc1,-4.07,-21.96,14.83,2.74,3.25,-15.42
CC1CC(C)(C)NC2(CCCC2)N1 (stereo not given),12.12,-5.32,5.91,11.32,-0.15,-4.43
CN1CCN(C2=NCCO2)CC1,4.85,-15.45,15.25,13.16,3.03,6.31
Cc1nccnc1Sc1ccccc1,3.9,-12.89,2.25,5.26,7.15,-6.77
CC(C)(C)n1nc(C2CC2)cc1NC(=O)Nc1ccccc1,5.22,-11.36,8.62,7.92,1.47,-6.02
N#CC1=CC2CN(Cc3ccccc3)C1C1C(=O)N(c3ccccc3)C(=O)C21 (stereo not given),-0.51,3.07,-13.61,5.72,9.06,18.01
Cc1ccc(NC(=O)Nc2nc3ccccc3s2)cc1NC(=O)Nc1nc2ccccc2s1,-1.63,-10.02,17.87,8.92,-2.38,-1.68
Clc1nc(NCCc2ccccc2)c2c[nH]nc2n1,2.77,12.4,0.9,13.65,5.89,-10.39
Cn1ncc2c(Nc3ccc(O)cc3)nc(Cl)nc21,6.63,8.39,3.23,11.85,5.74,-12.05
Cc1cccc(C)c1NC(=O)Nc1ccc(S(N)(=O)=O)cc1,-3.68,5.47,8.39,5.63,0.87,-12.09
CN(/N=N/c1[nH]cnc1C(=O)NN)C1CCCCC1,8.69,8.54,-4.79,11.56,3.97,-4.73
Cc1nc(NCc2ccccc2)c2cc[nH]c2n1 [ROLODINE],-1.89,-12.81,4.8,9.06,2.35,-8.43
